In PubChem BioAssay AID1159580 (chemical genetic matrix, 2015):
Out of some 5,500 compounds screened, about 2,000 (36%) were called active. About 18% were inconclusive and are not listed. No stated cut-off is given here; in the data, active means normalized growth mostly below about 0.91 (no sharp cut-off); inconclusive means no clear call, values can overlap the other calls; inactive means mostly above about 0.92. This is one part of the list.

Experiment: chemical genetic growth profiling, strain panel (AID 1159580);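 further: tested at 20 µM; growth read once vehicle control cultures reached saturation at 30 °C; 1 = growth at the plate median or of vehicle wells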
Conditions: growth OD

Measured: normalized growth

Nc1ncnc2nc[nH]c12
active: S. cerevisiae deletion strains, locus YKR001C, strain vps1, stronger effect = lower value 0.319 | S. cerevisiae deletion strains, locus YLR039C, strain RIC1, stronger effect = lower value 0.443 | S. cerevisiae deletion strains, locus YLR262C, strain YPT6, stronger effect = lower value 0.514 | S. cerevisiae deletion strains, locus YLR268W, strain sec22, stronger effect = lower value 0.795 | S. cerevisiae deletion strains, locus YLR330W, strain CHS5, stronger effect = lower value 0.842 | S. cerevisiae deletion strains, locus YLR418C, strain cdc73, stronger effect = lower value 0.612 | S. cerevisiae deletion strains, locus YMR223W, strain ubp8, stronger effect = lower value 0.846 | S. cerevisiae deletion strains, locus YNL233W, strain BNI4, stronger effect = lower value 0.695 | S. cerevisiae deletion strains, locus YNL307C, strain MCK1, stronger effect = lower value 0.591 | S. cerevisiae deletion strains, locus YOL147C, strain pex11, stronger effect = lower value 0.834 | S. cerevisiae deletion strains, locus YOR144C, strain elg1, stronger effect = lower value 0.885 | S. cerevisiae deletion strains, locus YOR184W, strain ser1, stronger effect = lower value 0.708 | S. cerevisiae deletion strains, locus YPR163C, strain tif3, stronger effect = lower value 0.889 | S. cerevisiae deletion strains, strain wtn01, stronger effect = lower value 0.841 | S. cerevisiae strains, strain wild type, stronger effect = lower value 0.879
inactive: S. cerevisiae deletion strains, locus YJR066W, strain TOR1, stronger effect = lower value 0.966 | S. cerevisiae deletion strains, locus YKL009W, strain mrt4, stronger effect = lower value 0.942 | S. cerevisiae deletion strains, locus YKL068W, stronger effect = lower value 1.03 | S. cerevisiae deletion strains, locus YKL085W, strain MDH1 (second series), stronger effect = lower value 1.01 | S. cerevisiae deletion strains, locus YKL085W, strain MDH1, stronger effect = lower value 1.01 | S. cerevisiae deletion strains, locus YKL160W, strain elf1, stronger effect = lower value 0.995 | S. cerevisiae deletion strains, locus YKR026C, strain gcn3, stronger effect = lower value 0.996 | S. cerevisiae deletion strains, locus YKR091W, strain srl3, stronger effect = lower value 0.99 | S. cerevisiae deletion strains, locus YLL001W, strain dnm1, stronger effect = lower value 0.965 | S. cerevisiae deletion strains, locus YLL026W, stronger effect = lower value 0.994 | S. cerevisiae deletion strains, locus YLL041C, strain sdh2, stronger effect = lower value 0.991 | S. cerevisiae deletion strains, locus YLR027C, strain aat2, stronger effect = lower value 0.997 | S. cerevisiae deletion strains, locus YLR058C, strain SHM2, stronger effect = lower value 0.908 | S. cerevisiae deletion strains, locus YLR102C, strain apc9, stronger effect = lower value 0.997 | S. cerevisiae deletion strains, locus YLR113W, strain HOG1, stronger effect = lower value 1.04 | S. cerevisiae deletion strains, locus YLR221C, strain rsa3, stronger effect = lower value 0.964 | S. cerevisiae deletion strains, locus YLR258W, strain gsy2, stronger effect = lower value 0.985 | S. cerevisiae deletion strains, locus YLR262C, strain YPT6 (second series), stronger effect = lower value 1.01 | S. cerevisiae deletion strains, locus YLR320W, strain mms22, stronger effect = lower value 0.973 | S. cerevisiae deletion strains, locus YLR342W, strain FKS1 (second series), stronger effect = lower value 0.864 | S. cerevisiae deletion strains, locus YLR342W, strain FKS1, stronger effect = lower value 0.983 | S. cerevisiae deletion strains, locus YLR357W, strain rsc2, stronger effect = lower value 0.972 | S. cerevisiae deletion strains, locus YLR370C, strain arc18, stronger effect = lower value 0.983 | S. cerevisiae deletion strains, locus YLR371W, strain rom2, stronger effect = lower value 0.985 | S. cerevisiae deletion strains, locus YLR384C, strain iki3, stronger effect = lower value 0.987 | S. cerevisiae deletion strains, locus YML016C, strain PPZ1, stronger effect = lower value 1.04 | S. cerevisiae deletion strains, locus YML032C, strain rad52, stronger effect = lower value 0.972 | S. cerevisiae deletion strains, locus YML120C, strain ndi1, stronger effect = lower value 0.97 | S. cerevisiae deletion strains, locus YML124C, strain tub3, stronger effect = lower value 1 | S. cerevisiae deletion strains, locus YMR058W, strain fet3, stronger effect = lower value 0.994 | S. cerevisiae deletion strains, locus YMR078C, strain ctf18, stronger effect = lower value 0.988 | S. cerevisiae deletion strains, locus YMR125W, strain sto1, stronger effect = lower value 0.978 | S. cerevisiae deletion strains, locus YMR129W, stronger effect = lower value 0.979 | S. cerevisiae deletion strains, locus YMR205C, strain PFK2, stronger effect = lower value 0.968 | S. cerevisiae deletion strains, locus YMR231W, strain pep5, stronger effect = lower value 0.991 | S. cerevisiae deletion strains, locus YMR263W, strain SAP30, stronger effect = lower value 0.932 | S. cerevisiae deletion strains, locus YMR307W, strain GAS1, stronger effect = lower value 1.18 | S. cerevisiae deletion strains, locus YNL067W, strain RPL9B, stronger effect = lower value 0.945 | S. cerevisiae deletion strains, locus YNL071W, strain lat1, stronger effect = lower value 0.988 | S. cerevisiae deletion strains, locus YNL128W, strain TEP1, stronger effect = lower value 0.955 | S. cerevisiae deletion strains, locus YNL183C, strain NPR1, stronger effect = lower value 0.97 | S. cerevisiae deletion strains, locus YNL209W, strain ssb2, stronger effect = lower value 0.984 | S. cerevisiae deletion strains, locus YNL248C, strain rpa49, stronger effect = lower value 0.982 | S. cerevisiae deletion strains, locus YNL250W, strain rad50, stronger effect = lower value 1.01 | S. cerevisiae deletion strains, locus YNL271C, strain bni1, stronger effect = lower value 0.956 | S. cerevisiae deletion strains, locus YNL298W, strain CLA4, stronger effect = lower value 0.956 | S. cerevisiae deletion strains, locus YNL322C, strain KRE1 (second series), stronger effect = lower value 0.982 | S. cerevisiae deletion strains, locus YNL322C, strain KRE1, stronger effect = lower value 0.97 | S. cerevisiae deletion strains, locus YNR049C, strain mso1, stronger effect = lower value 0.982 | S. cerevisiae deletion strains, locus YNR052C, strain pop2, stronger effect = lower value 0.954 | S. cerevisiae deletion strains, locus YOL006C, strain TOP1, stronger effect = lower value 0.783 | S. cerevisiae deletion strains, locus YOL012C, strain htz1 0.719 | S. cerevisiae deletion strains, locus YOR001W, strain rrp6, stronger effect = lower value 1 | S. cerevisiae deletion strains, locus YOR061W, strain CKA2, stronger effect = lower value 0.995 | S. cerevisiae deletion strains, locus YOR069W, strain VPS5, stronger effect = lower value 0.971 | S. cerevisiae deletion strains, locus YOR070C, strain gyp1, stronger effect = lower value 0.981 | S. cerevisiae deletion strains, locus YOR080W, strain dia2, stronger effect = lower value 0.997 | S. cerevisiae deletion strains, locus YOR083W, strain WHI5, stronger effect = lower value 0.981 | S. cerevisiae deletion strains, locus YOR106W, strain vam3, stronger effect = lower value 0.953 | S. cerevisiae deletion strains, locus YOR136W, strain idh2, stronger effect = lower value 0.968 | S. cerevisiae deletion strains, locus YOR231W, strain MKK1, stronger effect = lower value 1.01 | S. cerevisiae deletion strains, locus YOR265W, strain rbl2, stronger effect = lower value 0.987 | S. cerevisiae deletion strains, locus YOR270C, strain vph1, stronger effect = lower value 0.972 | S. cerevisiae deletion strains, locus YOR290C, strain snf2, stronger effect = lower value 0.971 | S. cerevisiae deletion strains, locus YOR316C, strain cot1, stronger effect = lower value 0.995 | S. cerevisiae deletion strains, locus YPL051W, strain arl3, stronger effect = lower value 0.99 | S. cerevisiae deletion strains, locus YPL055C, strain LGE1, stronger effect = lower value 0.796 | S. cerevisiae deletion strains, locus YPL078C, strain atp4, stronger effect = lower value 0.983 | S. cerevisiae deletion strains, locus YPL106C, strain sse1, stronger effect = lower value 0.973 | S. cerevisiae deletion strains, locus YPL240C, strain hsp82, stronger effect = lower value 0.993 | S. cerevisiae deletion strains, locus YPL241C, strain CIN2, stronger effect = lower value 1.01 | S. cerevisiae deletion strains, locus YPL256C, strain CLN2, stronger effect = lower value 1.06 | S. cerevisiae deletion strains, locus YPR119W, strain clb2, stronger effect = lower value 0.987 | S. cerevisiae deletion strains, locus YPR141C, strain kar3, stronger effect = lower value 1.02 | S. cerevisiae deletion strains, locus YPR167C, strain met16, stronger effect = lower value 0.976
